Gal4-VP16 FLuc: inhibits Gal4-VP16 luciferase reporter, ROR gamma counter-screen. AID 2546. hit rate 3.5% among 310,000. Potency, µM (titrated, usually from 53.6 µM), hits mostly inhibitors. Drosophila S2 Gal4-VP16 UAS-luciferase, luminescence, 20 h;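 further: Gal4-VP16 expression switched on by copper sulfate through the metallothionein promoter; nearly all actives have a fitted effect of over 50% in size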
Luc counter: Kinase-Glo luciferase inhibition (counter-screen) | Q27757 | Kinase-Glo luciferase, ATP luminescence, 8 min | Potency, µM (titrated, usually from 38.3 µM), most hits filed as inhibitors | hit rate 0.28% among 200,000 | AID 1379; further: nearly all actives have a fitted effect of over 60% in size
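Compound is pinned into ATP-containing buffer (10 uM ATP, imidazole pH 7.2, 7 mM MgCl2). Kinase-Glo luciferase reagent is then added. Light output is recorded following an 8-min room-temperature incubation.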
RORgamma inh: inhibitors of mouse ROR gamma transcriptional activity | Drosophila S2 Gal4-RORgamma UAS-luciferase reporter, 20 h | Potency, µM (top dose mostly 53.6 µM), most hits filed as inhibitors | hit rate 5.4% among 310,000; further: nearly all actives have a fitted effect of over 60% in size
Target sequence (P51450 whole entry, looked up, the tested form may be a part): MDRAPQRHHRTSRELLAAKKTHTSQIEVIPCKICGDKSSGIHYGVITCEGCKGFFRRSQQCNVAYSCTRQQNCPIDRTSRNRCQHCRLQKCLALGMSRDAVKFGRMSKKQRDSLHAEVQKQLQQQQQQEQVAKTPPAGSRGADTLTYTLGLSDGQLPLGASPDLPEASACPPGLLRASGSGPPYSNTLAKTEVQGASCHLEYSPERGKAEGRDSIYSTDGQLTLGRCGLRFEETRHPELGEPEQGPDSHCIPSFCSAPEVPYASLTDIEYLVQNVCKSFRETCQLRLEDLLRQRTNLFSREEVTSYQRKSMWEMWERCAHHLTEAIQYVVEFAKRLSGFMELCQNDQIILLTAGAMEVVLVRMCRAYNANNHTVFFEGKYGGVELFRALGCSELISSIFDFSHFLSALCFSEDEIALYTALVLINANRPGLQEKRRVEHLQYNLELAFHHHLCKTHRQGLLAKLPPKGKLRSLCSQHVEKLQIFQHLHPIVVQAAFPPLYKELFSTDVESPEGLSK
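Stable Schneider cell line, Gal4 DNA-binding domain fused to ROR gamma, UAS-luciferase. Cmpd 1 hr RT → CuSO4 700 uM final → 20 hr RT → luciferase reagent 10 min → luminescence.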
Each line names hits and unclear results; the compound was inactive in the other large screens. Only some compounds are listed: those with a hit (about 6.4% of all), similar ones and a draw of the others. The call rests on the fitted dose curve; in most records, active means well fitted curve in the direction sought with a large enough effect; inconclusive means small, poorly fitted or top-dose-only effect, or another doubt; inactive means no such curve, though single readings can be large; an effect the other way counts as inactive or inconclusive.

CC1=Nc2ccc3ccccc3c2C1(C)C	RORgamma inh 7.9µM
COc1ccccc1CC(=O)NCCN1CCCCC1	none (no result: Luc counter)
COc1cccc2c1OCC(C(=O)O)C2 (centres undefined)	none
O=C(CNC(=O)c1ccncc1)N/N=C/c1cc(Br)ccc1OCc1ccccc1	none (no result: Luc counter)
C[C@H](NC(=O)c1nc[nH]c1C(=O)NCC(=O)OCc1ccccc1)C(=O)OCc1ccccc1	RORgamma inh inconclusive (no result: Luc counter)
Nc1c2c(nc3sc4c(c13)CCCC4)-c1ccccc1CC2	Gal4-VP16 FLuc 10µM, RORgamma inh inconclusive (no result: Luc counter)
COc1ccc(CN(C)S(=O)(=O)c2ccc3c(c2)OCCO3)cc1	none (no result: Luc counter)
O=C(/C=C/c1ccccc1)NC(=S)Nc1ccccc1	Gal4-VP16 FLuc 2µM, RORgamma inh inconclusive (no result: Luc counter)
COCCOC(=O)C1=C(C)NC(C)=C(C(=O)OC(C)C)[C@H]1c1cccc([N+](=O)[O-])c1	none
O=C(NC1CCCCCC1)c1cc2ccccc2oc1=O	Gal4-VP16 FLuc inconclusive, RORgamma inh 10µM (no result: Luc counter)
COc1ccc(/C=C2/C(=O)N(CC3CCCO3)C(=S)N2C)c(OC)c1 (centres undefined)	none
CCN1CCN(Cc2ccc(NC(=O)c3ccc(C)c(NC(=O)c4c[nH]c5cc(C(F)(F)F)ccc5c4=O)c3)cc2C(F)(F)F)CC1	Gal4-VP16 FLuc 11µM, RORgamma inh 6.3µM (no result: Luc counter)
Cc1ccc(CNC(=O)c2cc3c(C)nc4ccccc4c3o2)cc1	Gal4-VP16 FLuc 17.8µM
Cn1cc(C(C[N+](=O)[O-])c2ccccc2)c2ccccc21 (centres undefined)	RORgamma inh inconclusive (no result: Luc counter)
CC/C=C/C#N	none (no result: Luc counter)
CNc1ncnc2ccc(-c3ccccc3C)cc12	Gal4-VP16 FLuc inconclusive (no result: Luc counter)
O=c1c2ccccc2c(/C=N/c2n[nH]c(CCCO)n2)c(O)n1-c1ccccc1Cl	none
Cc1ccn(CC(=O)N2CCCC(N3CCN(c4ccc(F)cc4)CC3)C2)n1 (centres undefined)	none (no result: Luc counter)
O=C(NCCC(=O)N1CCc2ccccc21)c1ccccc1Cl	none (no result: Luc counter)
NS(=O)(=O)c1ccc(Nc2nc(-c3ccc(O)cc3)cs2)cc1	none
COc1ccc(C(=O)NC(=S)NC(C)(C)C)cc1Br	Gal4-VP16 FLuc 7.94µM, RORgamma inh 2µM
COc1cccc(CN2CC(C(=O)N(C)C3CCOCC3)CCC2=O)c1 (centres undefined)	none (no result: Luc counter)
COc1ccc(OCCC(=O)OCC(=O)NCCc2ccccc2)cc1	none
COc1cc(COc2cc(N)c(Cl)cc2C(=O)CCC2CCN(CCNS(C)(=O)=O)CC2)cc(OC)c1	Gal4-VP16 FLuc 16µM, RORgamma inh 16µM
CC(=O)Nc1ncc(Cc2ccc(Cl)cc2Cl)s1	RORgamma inh inconclusive
O=C(CCN1C(=O)/C(=C/c2ccco2)SC1=S)Nc1ccc(C(=O)O)c(O)c1	none (no result: Luc counter)
Cc1ccc(OCC(=O)N/N=C/C=C/c2ccco2)cc1C	Gal4-VP16 FLuc inconclusive
CC1=NN(C(=O)c2ccco2)C(O)(c2ccccc2)C1 (centres undefined)	Gal4-VP16 FLuc 6.3µM, RORgamma inh 1.8µM (no result: Luc counter)
Cc1ccc(CCC(=O)Nc2nccs2)o1	Gal4-VP16 FLuc 28.2µM
CC12CCC(c3n[nH]c(=S)nc31)C2(C)C (centres undefined)	Gal4-VP16 FLuc inconclusive, RORgamma inh 12.6µM
CCOc1ccc(C(C)=O)cc1CN1C(=O)NC(C)(C2CC2)C1=O (centres undefined)	none
Cc1ccc2c(Cl)c(C)c(N3CCCCC3)nc2n1	Gal4-VP16 FLuc inconclusive, RORgamma inh 3.98µM
S=C(NCCc1ccccn1)NC1CC2CCC1C2 (centres undefined)	Gal4-VP16 FLuc inconclusive, RORgamma inh 6.31µM (no result: Luc counter)
O=C(Cc1cccs1)N/N=C\c1ccc([N+](=O)[O-])s1	Gal4-VP16 FLuc inconclusive, RORgamma inh inconclusive
CCc1cccc(C)c1NC(=S)NCC1CCN(c2ccc(OC)cc2)C1 (centres undefined)	Gal4-VP16 FLuc 7.08µM, RORgamma inh 6.31µM
Cc1ccc(C)c(C(=O)CSc2nc(C)cc(=O)[nH]2)c1	none (no result: Luc counter)
CCOc1cc(C(=O)NCc2ccc(-c3nc4ccccc4o3)cc2)cc(OCC)c1OCC	none (no result: Luc counter)
COc1cccc(C2CCCN2Cc2nc(-c3cnccn3)no2)c1 (centres undefined)	none
Cc1ccc(-n2cccc2/C=C2\C(=N)N3N=C(c4ccco4)SC3=NC2=O)cc1	none
S=c1[nH]ccn1-c1ccccc1Cl	RORgamma inh inconclusive (no result: Luc counter)
CSc1nc(O)c(C(c2ccccc2)c2c(O)nc(SC)[nH]c2=O)c(=O)[nH]1	none (no result: Luc counter)
O=C(OCc1cnc(Cl)s1)c1ccccc1Cl	none
Cc1ccccc1NC(=O)COC(=O)CCc1nc2ccccc2c(=O)[nH]1	none
O=C(Cn1cc(/C=N/NC(=O)c2cccc3ccccc23)c2ccccc21)Nc1ccc(F)cc1	none (no result: Luc counter)
CCN(CC)S(=O)(=O)c1ccc(-c2csc(C)n2)s1	none (no result: Luc counter)
O=C(N/N=C/c1cn(-c2ccccc2)nc1-c1cccnc1)c1ccc(F)cc1	Gal4-VP16 FLuc 4µM, RORgamma inh 2.8µM
NNc1nc(-c2ccccc2)nc2sc3c(c12)CCCC3	Gal4-VP16 FLuc inconclusive, RORgamma inh inconclusive
Cc1cc2cc(CCNC(=O)CCCc3ccccc3)c(=O)[nH]c2cc1C	none (no result: Luc counter)
Cc1ccc2c(c1)[nH]c1c(=O)n(Cc3ccco3)cnc12	none (no result: Luc counter)
C[C@H](NC(=O)c1[nH]cnc1C(=O)Nc1ccc(Cl)cc1)C(=O)OC(C)(C)C	Gal4-VP16 FLuc 1.4µM, RORgamma inh 1µM (no result: Luc counter)
Cn1c(N)c(C(=O)COc2ccc(C#N)cc2)c(=O)n(C)c1=O	none
CCN(CC)Cc1c(C(=O)N/N=C/c2ccc(C)o2)nnn1-c1nonc1N	none (no result: Luc counter)
Cc1cc(C)cc(N(CC(=O)NC2CCCC2)C(=O)CCC(=O)Nc2cc(C)ccn2)c1	none (no result: Luc counter)
O=C(CCCN1C(=O)/C(=C\c2ccco2)SC1=S)Nc1ccc2ccccc2c1	Gal4-VP16 FLuc 10µM, RORgamma inh 12.6µM
Cc1n[nH]c(=S)n1Cc1ccccc1	none (no result: Luc counter)
O=C(Nc1nnc(-c2ccc(F)cc2)o1)c1cc(Cl)sc1Cl	Gal4-VP16 FLuc 2.5µM, RORgamma inh 3.2µM
COc1ccc(OC)c(N=C(N)N=C(N)N)c1	none
COc1ccccc1OCc1ccc(C(=O)N2N=C(C(F)F)CC2(O)C(F)F)o1 (centres undefined)	none
CSc1ccc(S(=O)(=O)NC2CC2)cc1	none (no result: Luc counter)
Cc1sc2nc(CN(C(=O)c3cccs3)C3CCCC3)[nH]c(=O)c2c1C	Gal4-VP16 FLuc inconclusive, RORgamma inh 11.2µM
CC(CC(=O)NCc1ccco1)S(=O)(=O)c1ccc2c(c1)CCN2C(=O)C1CC1 (centres undefined)	none (no result: Luc counter)
N#C/C(=C/c1ccc(F)cc1)C(N)=S	RORgamma inh inconclusive
CC1N(C)c2cc(NC(=O)c3cccs3)c(P(=O)(Nc3ccc([N+](=O)[O-])cc3)N3CCOCC3)cc2C1(C)C (centres undefined)	RORgamma inh inconclusive
CC(C)(O)C(=O)NNC(=S)Nc1cccc(C(F)(F)F)c1	none
S=C(NCc1ccc2c(c1)OCO2)NCc1ccc2c(c1)OCO2	Gal4-VP16 FLuc inconclusive, RORgamma inh 16µM
COc1ccc(-c2noc(CN(Cc3nccn3C)C(C)C)n2)cc1	RORgamma inh inconclusive (no result: Luc counter)
C=CCn1c(NC(=O)c2ccccc2)nc2ccccc21	Gal4-VP16 FLuc 1µM, RORgamma inh 0.56µM (no result: Luc counter)
COc1cc(C#N)ccc1OC(=O)Cc1cc(OC)c(OC)c(OC)c1	none (no result: Luc counter)
COc1ccccc1/C=C1\NC(=S)N(CC2CCCO2)C1=O (centres undefined)	Gal4-VP16 FLuc 12.6µM
O=C(NC(=S)Nc1ccc(N2CCOCC2)cc1)c1cccs1	Gal4-VP16 FLuc inconclusive, RORgamma inh 2.8µM

Compound activity from PubChem.
